Source: PubChem BioAssay
Compounds with a hit are over-represented: about 4.6% of the library has one in this group of screens.
NLRP3 yeast inh: NALP3 inflammasome inhibitors in reconstituted yeast, primary screen, luminescence, uHTS | Yeast reconstituted NLRP3/ASC/caspase-1, beta-gal luminescence, 24 h | inhibition, % at 10 µM | 330,000 compounds, 0.39% hits;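 active = inhibition of 50% or more; inactive = inhibition below 50%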;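 note: plate controls were induced DMSO wells for no effect and uninduced yeast grown without galactose for full effect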
TIM10 inh: growth inhibitors of isogenic TIM10 control yeast, primary screen, counter-screen for tim10-1 yeast inhibitor project, luminescence, uHTS | S. cerevisiae TIM10 strain growth, BacTiter-Glo luminescence, 24 h | inhibition, % at 10 µM | 330,000 compounds, 1.4% hits | AID 463195, 2010;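 active = inhibition of 40% or more at the single tested concentration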;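 note: wild-type TIM10 isogenic control strain grown at permissive 25 °C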
tim23-1 inh: growth inhibitors of tim23-1 mutant yeast, primary screen, luminescence, uHTS; S. cerevisiae tim23-1 growth, BacTiter-Glo luminescence, 24 h; inhibition, % at 20 µM; 330,000 compounds, 1.3% hits; AID 463212, 2010;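 active = growth inhibition of the mutant yeast at or above 50%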;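 note: temperature-sensitive mutant grown at 25 °C; plate controls were DMSO-treated mutant yeast for no effect and medium wells lacking yeast for full effect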
tim10-1 inh: growth inhibitors of tim10-1 mutant yeast, primary screen, luminescence, uHTS; 330,000 compounds, 2.2% hits; inhibition, % at 20 µM; S. cerevisiae tim10-1 ts strain growth, BacTiter-Glo, 24 h;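 active = inhibition of at least 40%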;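 note: mutant grown at 25 °C; 0% = DMSO wells with yeast and 100% = wells holding no yeast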
SKKanGAS inh: S. pyogenes SKKanGAS growth inhibitors in kanamycin, primary screen, streptokinase expression inhibitor project, SKKanGAS strain, BacTiter-Glo luminescence | inhibition, % at 7.5 µM | 6 h | 300,000 compounds, 1.3% hits | AID 1662, 2009;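 active = mean replicate score, as percent of positive control median, at least 50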;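 note: strain carries kanamycin resistance gene driven by streptokinase promoter and grows in 40 µg/ml kanamycin; loss of luminescence reflects streptokinase promoter inhibition or plain growth inhibition; 0% = median of DMSO wells and 100% = positive control at its reference dose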
Active calls of the source: *; / = no result given.

SMILES | NLRP3 yeast inh | TIM10 inh | tim23-1 inh | tim10-1 inh | SKKanGAS inh
CCCCOc1ccc(-c2c(C#N)c(N)nc(SCC(N)=O)c2C#N)cc1 | 28 | 5 | -3 | -5 | 90*
Cc1cc(C(=O)NNc2c(Cl)cccc2Cl)n(C(C)(C)C)n1 | 4 | 4 | 0 | 3 | 0
CCCCN(C(=O)CCCc1nc2ccccc2c(=O)[nH]1)c1c(N)n(CC(C)C)c(=O)[nH]c1=O | 16 | -2 | -8 | 6 | /
CC(=O)N(C1=C(Cl)C(=O)c2ccccc2C1=O)C1CCCCC1 | 18 | 36 | 27 | 21 | 53*
CC1=NNC(=O)/C1=C\c1cn(-c2ccccc2)nc1-c1ccc(F)cc1 | / | / | / | / | -8
CCN(CC(=O)Nc1ccccc1C(F)(F)F)C(=O)c1cc(-c2ccccc2)nn1-c1ccccc1 | 17 | 8 | 28 | 15 | 51*
Cc1cccc(Cc2cnc(N3C(=N)SC(C)C3=O)s2)c1 (configuration not stated) | -14 | 27 | -4 | 26 | 93*
CCOc1cc(/C=C/c2ccc3cccc([N+](=O)[O-])c3n2)ccc1O | 16 | 5 | 18 | 40 | 6
O=C(Nc1nnc(-c2ccncc2)o1)c1ccccc1F | 17 | -5 | 8 | -6 | -1
N=C1SCC(=O)N1c1ncc(Cc2cccc(Cl)c2)s1 | / | / | / | / | 84*
Cc1cc2c(c(C)nn2-c2ccccc2)c(=O)o1 | 30 | -11 | 8 | 11 | -5
Nn1c(SCC(=O)Nc2ccccc2F)nnc1-c1cccs1 | 6 | -2 | -11 | -16 | -6
CN(c1ccccc1)S(=O)(=O)c1cccc(C(=O)OCC(=O)NCCCN2CCCC2=O)c1 | -11 | 13 | 7 | 13 | -7
Cc1cccc(-c2oc3ccccc3c2C#CCCCCO)c1 | 1 | 8 | 6 | 18 | 76*
CC1(C)Oc2ccc3ccc(=O)oc3c2/C(=C/NNC(N)=S)C1=O | 18 | 12 | 8 | 27 | 82*
N#Cc1c(-c2c(Cl)cccc2Cl)noc1/C=C/Nc1ccc(C(=O)O)cc1 | -9 | 11 | 12 | 16 | 59*
C=CC1=C(C(=O)O)N2C(=O)C(NC(=O)Cc3ccccc3)C2SC1 (configuration not stated) | -20 | 18 | 21 | 13 | 95*
Cc1cc(F)ccc1S(=O)(=O)Nc1ccccc1C(=O)Nc1ccccc1-c1nc2ccccc2[nH]1 | 6 | 19 | 25 | 12 | 58*
CCCCCc1ccc(-c2nnc(N)s2)cc1 | 34 | -21 | 14 | -10 | -1
Cc1ccc(NC(=O)CSc2nnnn2C2CCCC2)cc1S(=O)(=O)N1CCOCC1 | -6 | 6 | 16 | 7 | /
FC(F)(F)c1cc(-c2ccccc2)nc(N2CCCCCC2)n1 | 13 | -11 | 6 | -8 | 86*
N=c1c(-c2nc3ccccc3[nH]2)cc(C(=O)c2cccs2)nn1-c1ccccc1 | 3 | 16 | 3 | 36 | 51*
O=C(NC(=S)NNC(=O)[C@H]1C[C@@H]1c1ccccc1)c1cccc(F)c1 | 26 | -33 | -24 | 29 | 99*
Cc1cc(C)n(CCNC(=O)c2ccco2)n1 | 16 | -10 | -3 | -19 | 2
CSc1ccc(Cl)c(C(=O)OCC(=O)N(C)CCC#N)c1 | 19 | 19 | 10 | 6 | -7
SMILES | NLRP3 yeast inh | TIM10 inh | tim23-1 inh | tim10-1 inh | SKKanGAS inh
COc1ccccc1C(=O)NC(=O)COC(=O)c1cccc(C)c1O | 27 | -7 | 10 | 6 | 0
CCCCC(=O)N/N=C/c1ccc(-c2ccc([N+](=O)[O-])cc2)o1 | 11 | -2 | 23 | 25 | -8
CC1=CC(C)(C)NC(=S)N1c1ccc2ccccc2c1 | 26 | 30 | 34 | 13 | -3
OC(c1ccc(OCc2ccccc2)cc1)c1nnc(-c2ccccc2)o1 (configuration not stated) | 16 | 12 | 15 | 18 | 57*
CCCCNC(=O)c1onc(CSc2ccccn2)c1C(=O)NCCCC | -12 | 14 | 14 | 31 | 7
CC(=O)NC(c1cccc([N+](=O)[O-])c1)c1ccc2cccnc2c1O (configuration not stated) | 15 | -64 | 36 | -16 | 60*
COc1ccccc1CNC(=O)COC(=O)c1cc(=O)[nH]c2ccccc12 | 6 | 0 | -10 | -3 | /
COc1ccc(NC(=O)CCc2nc3ccccc3c(=O)[nH]2)cc1S(=O)(=O)N1CCCCC1 | 7 | 10 | -6 | -9 | /
COC(=O)N/N=C/c1ccc(-c2ccccc2Cl)o1 | 30 | -8 | 36 | -10 | -6
CCOc1cccc(/C=C/c2ccc3cccc(O)c3n2)c1OC | -8 | 6 | 36 | 36 | 98*
Cc1onc(-c2ccccc2)c1C(=O)NC(=S)NNC(=O)c1ccc(O)cc1O | 6 | -20 | 28 | 11 | 80*
COc1ccc(NC(=O)[C@H](C)NC(=O)C2CCN(S(=O)(=O)c3ccc(C)cc3)CC2)cc1 | 7 | -4 | 1 | 17 | 0
Cc1ccccc1-n1c(-c2csc(C)c2C)n[nH]c1=S | 4 | 18 | 16 | 28 | 6
CSc1ccc(/C=C2\CCn3c2nc2cc(C(=O)O)ccc2c3=O)cc1 | 15 | 0 | 13 | 14 | 52*
NC(=O)Nc1ccccc1C(=O)N1CCC(O)(c2ccc(Cl)cc2)CC1 | -2 | 1 | -2 | -2 | 19
CN(/N=C/c1ccc(Cl)cc1)c1ncc(Cl)cc1C(F)(F)F | 17 | -16 | -13 | -12 | 73*
COc1cc(C(=O)COC(=O)c2ccncc2)cc(OC)c1OC | 0 | -5 | -2 | -10 | /
CCOC(=O)c1[nH]c2ccc(F)cc2c1NC(=O)c1ccccc1C(=O)O | 4 | -7 | -6 | -5 | 84*
Cc1nn(-c2ccc(Cl)cc2)c(Cl)c1/C=C(\C#N)C(N)=O | 13 | 19 | 48 | 26 | -2
